Screens deposited in PubChem by several laboratories.
MITF act: activators of MITF-driven TRPM1 promoter reporter, primary screen, cell-based, SK-MEL-5, luciferase, single point; SK-MEL-5 TRPM1-promoter luciferase, 24 h; % of positive control, neutral wells = 0; activation, % at 12.5 µM; 300,000 compounds, 0.75% hits; AID 588334, 2011;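 active means mean activation of at least 80% with every replicate also reaching 80%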;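 further: 0% = neutral control wells and 100% = parthenolide positive control wells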
FXN GAA850 act: FXN promoter activators, primary screen, cell-based, luciferase luminescence, HEK293 lucGAA850 | 360,000 compounds, 0.56% hits | AID 540364, 2011 | activation, % at 6 µM | HEK293 lucGAA850 FXN promoter luciferase reporter, 24 h; percent of 10 µM SAHA response;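 active means activation above the average of all compounds screened plus 3 SD, cutoff fixed separately per campaign, cut at about 7.5% in these data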;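 further: 0% = DMSO wells and 100% = 10 µM SAHA wells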
Statin myotox sup: suppressors of statin myotoxicity in C2C12 myotubes, primary screen, cell-based, single point, plate reader. 330,000 compounds, 0.78% hits. rescue of ATP level, % at 7.49 µM. C2C12 myotubes + simvastatin, ATP luminescence, 48 h; scaled: DMSO 0, geranylgeraniol control 100;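 active means mean ATP rescue above about 67%, or every replicate alone reaching that limit, limit read from the data, passing the limit was not always enough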;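 further: myotubes were challenged with 10 µM simvastatin during compound exposure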
Wnt act: Wnt/beta-catenin pathway activators, primary screen, cell-based, plate reader, single point. activation, % at 9.35 µM. 300,000 compounds, 1.2% hits. Wnt/beta-catenin reporter cell assay, activator; in the data active means activation above about 30%, passing the limit was not always enough;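 further: 0% = neutral control wells and 100% = positive control wells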
esBAF inh: Bmi1 luciferase reporter increase in mESCs, primary screen, esBAF inhibitor project, mouse ES cells, Bmi1 luciferase knock-in, single point. 24 h; 100% = twice the neutral-well signal. reporter increase, % at 12.5 µM. 350,000 compounds, 2% hits. AID 602393, 2012; in the data active means activation above about 40%;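 further: 0% = median of the plate's neutral control wells and 100% = double that signal; a rise in the Bmi1 reporter signal indicates esBAF inhibition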
GAA30 FXN cntr: GAA30 FXN promoter activators, confirmation, counter-screen for GAA850 frataxin promoter activator project, cell-based, luminescence, HEK293, lucGAA30, triplicate | 1,900 compounds, 66% hits | AID 588350, 2011 | shares compounds with FXN GAA850 act | HEK293 lucGAA30 FXN promoter luciferase, 24 h; DMSO = 0%, 5 µM ipriflavone = 100% | activation, % at 6 µM;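 active means mean activation above the mean of solvent-only control wells plus 3 SD, cut at about 22% in these data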;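 further: counterscreen of GAA850 promoter hits where activity marks nonselective or luminescence artifacts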
FXN GAA850 conf: FXN GAA850 promoter activators in reporter cells, confirmation, cell-based, luminescence, HEK293 lucGAA850, triplicate; HEK293 lucGAA850 FXN promoter luciferase reporter, 24 h; 100% = activation by SAHA; shares compounds with FXN GAA850 act; 1,900 compounds, 86% hits; AID 588351, 2011; activation, % at 6 µM;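 active means mean activation above a set limit taken from the primary screen, cut at about 8% in these data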;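 further: 0% = DMSO wells and 100% = 10 µM SAHA wells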
Active calls of the source: *. Rows were chosen to be rich in hits. Some 3.3% of all compounds tested hit in one or more screens of this group.

Screening COc1ccc2cc(C(=O)Nc3ccccc3)sc(=O)c2c1OC returned MITF act 56.1, FXN GAA850 act 4.8, Statin myotox sup -1.8, Wnt act 6.3 and esBAF inh inconclusive.
Screening CC(C)(C)c1ccc(OCCn2ccccc2=O)cc1 returned FXN GAA850 act 8.5*, Statin myotox sup -2.3, Wnt act 62.2*, esBAF inh 59.5*, GAA30 FXN cntr 100.4* and FXN GAA850 conf 41.5*.
CCOC(=O)c1cnc2c(ccc3ccccc32)c1NCCN(C)C was read as FXN GAA850 act 8.4*, Statin myotox sup -4.0, Wnt act -0.2, esBAF inh 3.3, GAA30 FXN cntr 22.6* and FXN GAA850 conf 17.1*.
For CN1C(=O)c2cc(NC(=O)c3cnccn3)ccc2OC[C@@H]2O[C@H](CC(=O)O)CC[C@H]21 the results were Statin myotox sup -3.3 and esBAF inh -3.3.
C[C@@H]1CN([C@@H](C)CO)C(=O)Cc2cc(NS(=O)(=O)c3ccc(F)cc3)ccc2O[C@H]1CN(C)S(=O)(=O)c1cccs1 was read as Statin myotox sup 1.2 and esBAF inh -2.1.
`Cc1ccc(S(=O)(=O)Nc2ccc3c(c2)C(=O)N([C@H](C)CO)C[C@H](C)[C@H](CN(C)Cc2ccc(C(F)(F)F)cc2)O3)cc1` gave Statin myotox sup 6.6 and esBAF inh -5.8.
For Cc1cc(C(=O)CN2C(=O)NC(CC(C)C)C2=O)c(C)n1-c1ccccc1F (stereo not given) the results were MITF act -1.8, FXN GAA850 act 0.5 and Wnt act -1.1.
Screening O=C1[C@H]2[C@@H](c3ccc(F)cc3)N3C(=O)N(c4ccc(Br)cc4)C(=O)[C@@]3(Cc3ccccc3)[C@H]2C(=O)N1C1CCCCC1 returned MITF act -12.3, FXN GAA850 act 9.1*, Statin myotox sup 4.1, Wnt act -7.2, esBAF inh 2.9, GAA30 FXN cntr 20.6 and FXN GAA850 conf 7.0.
Screening COc1ccc(-c2noc(N3CCC(C(=O)Nc4ccccc4F)CC3)n2)cc1 returned FXN GAA850 act -4.2, Statin myotox sup 8.5, Wnt act 1.0 and esBAF inh -32.2.
Screening C[C@@H](NC(=O)C[C@@H]1CC[C@H](NC(=O)C2CCC2)[C@@H](CO)O1)c1ccccc1 returned Statin myotox sup -6.6 and esBAF inh -1.4.
`CCN(CC(O)c1cccc(O)c1)C(=O)C12CC3CC(CC(C3)C1)C2` (stereo not given) gave MITF act 11.6, FXN GAA850 act 18.9*, Statin myotox sup 9.7, Wnt act -0.3, esBAF inh 9.4, GAA30 FXN cntr 32.5* and FXN GAA850 conf 22.6*.
COc1ccc(S(=O)(=O)Nc2ccc3c(c2)C(=O)N([C@H](C)CO)C[C@@H](C)[C@@H](CN(C)S(=O)(=O)c2cccs2)OCCCC[C@H](C)O3)cc1 was read as Statin myotox sup 51.7 and esBAF inh -3.0.
For CC(C)C#Cc1cnc2c(c1)C(=O)N([C@H](C)CO)C[C@H](C)[C@H](CN(C)Cc1cccc(F)c1)O2 the results were Statin myotox sup 1.7 and esBAF inh 5.1.
`c1ccc(C2=Nn3c(nnc3-c3cc(-c4ccccc4)n[nH]3)SC2)cc1` gave MITF act 48.1, FXN GAA850 act 8.3*, Statin myotox sup 55.6, esBAF inh 22.7, GAA30 FXN cntr 41.4* and FXN GAA850 conf 23.3*.
For Cc1ccc(N2C(=O)N3[C@H](c4ccc(F)cc4)[C@@H]4C(=O)N(C5CCCCC5)C(=O)[C@@H]4[C@]3(C)C2=O)cc1 the results were MITF act -0.1, FXN GAA850 act 13.0*, Statin myotox sup 13.4, esBAF inh -3.8, GAA30 FXN cntr 19.6 and FXN GAA850 conf 4.9.
CC(=O)N(C)C[C@@H]1Oc2cc(-c3ccc(C)cc3)ccc2S(=O)(=O)N([C@H](C)CO)C[C@@H]1C was read as Statin myotox sup 19.9 and esBAF inh -1.3.
Screening COc1ccc(S(=O)(=O)N(C)C[C@@H]2Oc3ccc(NC(=O)CCCN(C)C)cc3C(=O)N([C@@H](C)CO)C[C@H]2C)cc1 returned Statin myotox sup -2.7 and esBAF inh 2.0.
`O=C1[C@H]2[C@@H](c3ccc(Cl)cc3)N3C(=O)N(c4cccc(Cl)c4)C(=O)[C@@]3(Cc3ccc(Cl)cc3)[C@H]2C(=O)N1C1CCCCC1` gave MITF act 17.8, FXN GAA850 act 9.6*, Statin myotox sup -1.3, Wnt act -4.1, esBAF inh -5.0, GAA30 FXN cntr 22.6* and FXN GAA850 conf 10.1*.
CCn1cc(Br)c(C(=O)Nc2sc3c(c2C(N)=O)CCCC3)n1 was read as MITF act 23.0, FXN GAA850 act -0.7, Statin myotox sup 7.1 and esBAF inh 7.3.
For CCCC#Cc1ccc2c(c1)O[C@@H](CN(C)CC1CCOCC1)[C@@H](C)CN([C@@H](C)CO)S2(=O)=O the results were Statin myotox sup 0.7 and esBAF inh 0.0.
Screening Cc1ccc(-n2ncc(Cl)c2C(=O)NC2CC2)cc1 returned MITF act 15.1, FXN GAA850 act 8.6*, Statin myotox sup -0.9, Wnt act 0.5, esBAF inh 23.3, GAA30 FXN cntr 110.3* and FXN GAA850 conf 32.1*.
For N#CC1=C(N)S[C@H](C(=O)C23CC4CC(CC(C4)C2)C3)[C@H]1c1ccncc1 the results were FXN GAA850 act 8.5*, Statin myotox sup 12.9, Wnt act -1.7, esBAF inh -7.2, GAA30 FXN cntr 4.2 and FXN GAA850 conf 11.6*.
`O=C(O)c1ccccc1NN=C1CCCCC1` gave MITF act 12.5, FXN GAA850 act 9.0*, Statin myotox sup 2.7, Wnt act 4.1, esBAF inh 83.0*, GAA30 FXN cntr 38.0* and FXN GAA850 conf 7.2.
For Cc1[nH]c2ccccc2c1/C=C/c1nc2ccccc2c(=O)[nH]1 the results were MITF act 92.6*, FXN GAA850 act 8.2*, Statin myotox sup -19.3, Wnt act -0.6, esBAF inh 45.8*, GAA30 FXN cntr 102.2* and FXN GAA850 conf 38.1*.
`CCCC#Cc1cnc2c(c1)C(=O)N([C@@H](C)CO)C[C@H](C)[C@H](CN(C)Cc1ccncc1)O2` gave Statin myotox sup 9.5 and esBAF inh -0.6.
